Experimental data reported in ChEMBL document CHEMBL3988442, “University of Dundee, Small-Polar-MMV Screening Library” (2021).
In all, about 48,000 compounds went through this assay and about 13,000 (27%) showed an effect of 50% or more. The list shows a part of the results.

System: Wolbachia pipientis
Test: Anti-Wolbachia Cell-Based Screen
Assay type: functional
Parameters: scale not given: in the data most compounds retested in dose-response had high values
Conditions: 5 µM

Going from `O=C([C@H]1COC[C@H]2CN(c3ccncn3)C[C@H]21)N1CCCC1` to `CN(C)C(=O)C1CN(c2ccncn2)CCN(C2CCOCC2)C1` (stereo not drawn), the “Percent Effect” value rises from -2.247% to 126.1%.

First: CN(C)C(=O)C1CN(Cc2c[nH]cn2)CCN(C2CCOCC2)C1 (stereo not drawn)
Second: Cc1nccc(N2CCN(C3CCOCC3)CC(C(=O)N(C)C)C2)n1 (stereo not drawn)
The “Percent Effect” value of the first is lower: -9.527% for the first, 164.8% for the second.

Going from `Cc1nccc(N2CCC(=O)N(CC3CC3)C(C(C)C)C2)n1` (stereo not drawn) to `CNC(=O)C1CN(c2ccnc(C)n2)CCN(C2CCOCC2)C1` (stereo not drawn), the “Percent Effect” value rises from -7.894% to 102.7%.

Going from `Cc1cc(N2CCN(C3CCOCC3)CC(C(=O)N(C)C)C2)ncn1` (stereo not drawn) to `Cc1nccnc1N1C[C@H]2CN(C3CCOCC3)C[C@@]2(C(=O)O)C1`, the “Percent Effect” value falls from 98.55% to -7.502%.

First: CCc1c(C)sc2ncnc(N3CCN(C4CCOCC4)CC3)c12
Second: Cc1noc(-c2ccnc(N3CCCN(C4CCOCC4)CC3)c2)n1
The “Percent Effect” value of the first is higher: 8.782% for the first, -8.48% for the second.

First: CN1CCN(C(=O)c2ccc(Cn3cc(Br)cn3)cc2)CC1
Second: CCc1nncn1CCNC(=O)N1CCN(Cc2ccccc2)CC1
The “Percent Effect” value of the first is lower: -6.635% for the first, 122% for the second.

Going from `CN(Cc1ccc(Cl)s1)C(=O)NCCN1CCCCCC1=O` to `Cc1nc(C2CCN(C(=O)c3ccc(Cl)s3)CC2)cc(=O)[nH]1`, the “Percent Effect” value rises from -12.97% to -8.54%.

Compared with `Cc1cc(NC(=O)C(C)N2CCN(c3nc(C)cs3)CC2)on1` (stereo not drawn), `CCn1cnnc1CNC(=O)N1CCN(c2nc(C)c(C)s2)CC1` is lower in “Percent Effect” value: 1.656% for the first, 1.256% for the second.

First: COCc1cccc(NC(C(N)=O)c2ccc(Br)cc2)c1 (stereo not drawn)
Second: CC(CC(=O)NS(=O)(=O)c1ccc2c(c1)OCCO2)c1ccc(F)cc1 (stereo not drawn)
The “Percent Effect” value of the first is higher: 31.5% for the first, -2.674% for the second.

First: Cc1cc(NCC2CCN(c3ccccc3)C2)n2ncnc2n1 (stereo not drawn)
Second: Cn1nccc1CN1CCCC(COc2ccccc2F)C1 (stereo not drawn)
The “Percent Effect” value of the first is lower: 0.02222% for the first, 162.8% for the second.

Compared with `O=C(COCC1CCCO1)N1CCCN(Cc2ccccc2F)CC1` (stereo not drawn), `Cc1cc(CNC(=O)N2CCCN(Cc3ccccc3)CC2)no1` is higher in “Percent Effect” value: -31.39% for the first, 3.243% for the second.

Going from `CSc1ccc2cc(CN(C)CCCN(C)C)c(=O)[nH]c2c1` to `COc1cccc(CN(C)CCCn2cnc3c(N)ncnc32)c1`, the “Percent Effect” value rises from -7.905% to 85.72%.

Compared with `CSc1ccccc1CN1CCn2nc(CNC(C)=O)cc2C1`, `CCn1cnnc1CNC(=O)N1CCN(Cc2ccccc2)CC1` is higher in “Percent Effect” value: -10.31% for the first, 4.693% for the second.

Going from `CN(CCCn1cnc2c(N)ncnc21)Cc1ccccc1` to `COc1ccc(OCCN(C)CCCn2cnc3c(N)ncnc32)cc1`, the “Percent Effect” value rises from 86.6% to 102.2%.

Compared with `COc1ccc(OCCN(C)C(=O)NC(C)c2nncn2C)cc1` (stereo not drawn), `COc1ccc(OCCCN(C)C(=O)C2CCCN2C(N)=O)cc1` (stereo not drawn) is lower in “Percent Effect” value: 5.358% for the first, -3.357% for the second.

Compared with `CN(Cc1ccccc1)CC(O)Cn1cnc2c(cnn2C)c1=O` (stereo not drawn), `CN(Cc1ccccc1)CC(O)Cn1cnc2ccccc2c1=O` (stereo not drawn) is higher in “Percent Effect” value: -10.76% for the first, 5.606% for the second.

Going from `COc1cccc(CN(C)C(=O)CN2CCN(CCO)CC2)c1` to `CCS(=O)(=O)c1ncc(CN(C)Cc2cccc(OC)c2)n1CCOC`, the “Percent Effect” value falls from -4.711% to -4.749%.

Compared with `COc1cccc(SCC(=O)N2CCC(N3CCCC3=O)CC2)c1`, `COc1cccc(SCCCn2cnc3c(N)ncnc32)c1` is higher in “Percent Effect” value: -9.437% for the first, 97.7% for the second.

Compared with `COc1cccc(CCCn2cnnc2[S+](C)[O-])c1` (stereo not drawn), `CCn1cnnc1CNC(=O)N1CCN(CCc2ccccc2)CC1` is higher in “Percent Effect” value: 5.279% for the first, 119.3% for the second.

Going from `C[C@@H]1CN(C(=O)CCCn2nnc(-c3ccc(F)cc3)n2)C[C@]1(C)O` to `CCn1cnnc1CNC(=O)N1CCOC(c2ccc(F)cc2)C1` (stereo not drawn), the “Percent Effect” value falls from 1.392% to -19.34%.

Compared with `CN(C)CCN1CC2(CCN(C(=O)c3cnccn3)CC2)OC1=O`, `CN(C)C1COC2(CCN(C(=O)c3cccnc3)CC2)C1` (stereo not drawn) is lower in “Percent Effect” value: -7.77% for the first, -11.3% for the second.

Going from `O=C(c1cccnc1)N1CCC2(CNS(=O)(=O)c3cnccc3O2)C1` (stereo not drawn) to `O=C(c1ccccn1)N1CCC2(CNS(=O)(=O)c3cnccc3O2)C1` (stereo not drawn), the “Percent Effect” value falls from 123.8% to 119.5%.

Going from `CC(C)N(C)C(=O)C1=NOC2(CCN(C(=O)c3ccccn3)C2)C1` (stereo not drawn) to `CC(C)(C)C(=O)N1CCC2(CNS(=O)(=O)c3cnccc3O2)C1` (stereo not drawn), the “Percent Effect” value rises from 12.65% to 153.5%.

Compared with `CC(C)(C)C(=O)N1CCN(Cn2nccc2-c2cccnc2)CC1`, `CC(NC(=O)N1CCN(CCc2ccccc2)CC1)c1nncn1C` (stereo not drawn) is higher in “Percent Effect” value: -27.57% for the first, -0.7448% for the second.

Compared with `O=C(c1cnc(-c2ccccc2)s1)N1CCOC2(CCCC2)C1`, `CN1CCOC(C(=O)N2CCOC3(CCCC3)C2)C1` (stereo not drawn) is higher in “Percent Effect” value: -9.958% for the first, 0.3314% for the second.

Going from `CC(C)(C)C(=O)N1CCC2(CC1)CC(Oc1ccccc1)CO2` (stereo not drawn) to `CC(C)C(=O)NC1COC2(CCN(C(=O)c3cccnc3)CC2)C1` (stereo not drawn), the “Percent Effect” value rises from -1.342% to 16.59%.

First: O=C(c1ccc(Cl)s1)N1CCC2(CNS(=O)(=O)c3cnccc3O2)C1 (stereo not drawn)
Second: O=C(O)C1(O)CCN(c2ccc3cccc(Cl)c3n2)CC1
The “Percent Effect” value of the first is higher: 130.4% for the first, 102.6% for the second.

Compared with `CC(C)Cn1cc(NC(=O)N2CCOC(c3ccccc3)C2)cn1` (stereo not drawn), `CCC1CN(Cc2nnc(C(C)C)o2)CCC(=O)N1Cc1ccccc1` (stereo not drawn) is lower in “Percent Effect” value: 2.646% for the first, -5.543% for the second.

Going from `Cc1nc(-c2ccccc2)sc1C(=O)NCCNc1ncccn1` to `O=C(O)C(F)(F)F.O=C1[C@H]2CN(c3ncccn3)C[C@H]2CN1Cc1ccncc1`, the “Percent Effect” value rises from 2.127% to 3.817%.

Going from `Cc1nc[nH]c1-c1nccn1-c1ccc(C(N)=O)c(N2CCCC2)c1` to `Nc1nccc(N2CCC(Cc3ccccc3Cl)(C(=O)O)CC2)n1`, the “Percent Effect” value falls from 8.513% to -23.92%.

First: CN(C(=O)CCC(F)(F)F)c1cccc2ncccc12
Second: CN(Cc1ccco1)C(=O)NCc1ccnc(SC(C)(C)C)c1
The “Percent Effect” value of the first is lower: 2.571% for the first, 12.7% for the second.

Compared with `Cc1n[nH]c(SCC(=O)N[C@@H](C)C(N)=O)n1`, `CCn1cnnc1CNC(=O)N1CCCN(C(C)=O)CC1` is higher in “Percent Effect” value: -9.569% for the first, -5.792% for the second.

First: O=C(C1CCOCC1)N1C[C@@H]2[C@@H](C1)OCC(=O)N2Cc1ccncc1.O=C(O)C(F)(F)F
Second: O=C(C1CCC1)N1C[C@@H]2CN(Cc3ccncc3)C(=O)[C@@H]2C1.O=C(O)C(F)(F)F
The “Percent Effect” value of the first is lower: -1.521% for the first, 108.5% for the second.

First: CCN1C[C@@H]2CN(C(=O)C3CC=CC3)C[C@@H]2C1=O
Second: O=C(C1CC=CC1)N1C[C@H]2CN(Cc3ccncc3)C(=O)[C@H]2C1.O=C(O)C(F)(F)F
The “Percent Effect” value of the first is lower: 14.39% for the first, 103% for the second.

Compared with `Cc1ccc(CNS(=O)(=O)CC2=NC(=O)n3cccc3C2=O)cc1`, `COc1cccc2ccc(N3CCC(O)(c4ccc(C)cn4)CC3)nc12` is higher in “Percent Effect” value: 16.21% for the first, 110% for the second.

First: COc1ccnc(CN2CCC(O)(c3ccc(C)cn3)CC2)c1OC
Second: COc1cccc(CN2CCC(O)(c3ccc(C)cn3)CC2)c1OC
The “Percent Effect” value of the first is lower: -7.822% for the first, -1.243% for the second.

First: COc1ccccc1OC1(C(=O)O)CCN(c2ccccn2)CC1
Second: COc1ccccc1OC1(C(=O)O)CCN(c2nc(C)cnc2C)CC1
The “Percent Effect” value of the first is lower: -33.54% for the first, -31.32% for the second.

Going from `COc1cccc2ccc(N3CCC(O)(C(=O)O)CC3)nc12` to `Cc1nc(N2CCCC2)nc(N2CCC(O)(C(=O)O)CC2)c1C`, the “Percent Effect” value falls from 85.02% to -11.99%.

Compared with `O=S(=O)(Nc1nccs1)c1cc(Cl)cc2c1OCC2`, `CCn1cnnc1CNC(=O)N1CCN(c2nccs2)CC1` is higher in “Percent Effect” value: -24.06% for the first, 84.21% for the second.

First: Fc1cc(CN2CCOC3(CCOCC3)C2)ccc1OC(F)F
Second: Cn1cc(CN2CCCC(CCc3c(F)cccc3F)C2)cn1 (stereo not drawn)
The “Percent Effect” value of the first is lower: -0.1745% for the first, 4.691% for the second.

Going from `CCc1noc(CSc2n[nH]c(-c3ccccn3)n2)n1` to `CCCc1noc(CNc2cc(C[S+](C)[O-])ccc2Cl)n1` (stereo not drawn), the “Percent Effect” value rises from -7.886% to -7.446%.

First: CCn1cc(CN2CCCC(COc3ccccc3F)C2)cn1 (stereo not drawn)
Second: CCn1cnnc1CNC(=O)N1CCC(Cc2cccnc2)CC1
The “Percent Effect” value of the first is higher: 9.663% for the first, 3.678% for the second.

First: CCC1CN(CC(=O)N2CCCC2)CCN1CCOC (stereo not drawn)
Second: CCC1CN(CC(=O)N2CCC2)CCN1CCOC (stereo not drawn)
The “Percent Effect” value of the first is higher: 124% for the first, 4.498% for the second.

Going from `CCC1CN(CCNC(C)=O)CCN1CCOC` (stereo not drawn) to `CCC1CN(CCC(=O)N(C)C)CCN1CCOC` (stereo not drawn), the “Percent Effect” value falls from 1.458% to -4.079%.

First: CCC1CN(CC(=O)NC2(C#N)CCCC2)CCN1CCOC (stereo not drawn)
Second: CCC1CN(CC(=O)N2CCN(C(C)=O)CC2)CCN1CCOC (stereo not drawn)
The “Percent Effect” value of the first is lower: 2.566% for the first, 107.2% for the second.

Compared with `O=C(NCC1CC1)c1cc(C2CC2)nc2onc(C3CCCNC3)c12` (stereo not drawn), `COCCNC(=O)c1cc(C2CC2)nc2onc(C3CCNC3)c12` (stereo not drawn) is lower in “Percent Effect” value: 103.5% for the first, 98.56% for the second.

Compared with `CC(C)Nc1nc2c(cc1C(=O)NCC1CC1)CCNCC2.O=C(O)C(F)(F)F.O=C(O)C(F)(F)F`, `Cc1c(Br)cccc1C(=O)NCC1CCCNC1.Cl` (stereo not drawn) is higher in “Percent Effect” value: -11.9% for the first, 0.4435% for the second.

Going from `COc1ccc2nc(C3CC3)cc(C(=O)NCCc3nnc[nH]3)c2c1` to `COc1ccc2nc(C3CC3)cc(C(=O)NCc3noc(C)n3)c2c1`, the “Percent Effect” value rises from -12.63% to 1.07%.

First: O=c1[nH]c(C2CCOC2)nc2ccc(Br)cc12 (stereo not drawn)
Second: CC(C)N(C)C(=O)C1CCC(=O)N(CCc2cccc(F)c2)C1 (stereo not drawn)
The “Percent Effect” value of the first is lower: -44.09% for the first, -15.9% for the second.

First: c1cnn(CCNCc2csc(-c3ccc4c(c3)OCO4)n2)c1
Second: CCn1cnnc1CNC(=O)N1CCN(Cc2ccsc2)CC1
The “Percent Effect” value of the first is lower: -13.49% for the first, 120.4% for the second.

Compared with `COC(=O)CNC(=O)C(C(C)C)n1cnc2cc(F)c(F)cc21` (stereo not drawn), `CCn1cnnc1CNC(=O)N1CCN(CC(C)C)CC1` is higher in “Percent Effect” value: -6.926% for the first, 151.2% for the second.

Compared with `CCn1cnnc1CNC(=O)N1CCN(c2cccs2)CC1`, `CCn1cnnc1CNC(=O)N1CCN(Cc2ccco2)CC1` is higher in “Percent Effect” value: 0.168% for the first, 145.2% for the second.

First: CCn1cnnc1CNC(=O)N1CCN(C(C)C)CC1
Second: CCn1cnnc1CNC(=O)N1CCOCC1
The “Percent Effect” value of the first is higher: 131.3% for the first, -3.836% for the second.

First: CCn1cnnc1CNC(=O)NCC(C(C)C)N1CCC(C)CC1 (stereo not drawn)
Second: CCn1cnnc1CNC(=O)N1CCCCCC1
The “Percent Effect” value of the first is lower: -9.877% for the first, 138.5% for the second.
